Measurements from PubChem BioAssay (EPA / NIEHS).
The source made the active and inactive calls. How the source made its calls: active means hit-call score of the fitted dose curve at least 0.9, where 1 is the maximum; inactive means score below 0.9.

Each compound was assayed against Estrogen receptor (Homo sapiens) (UniProt P03372) (assay: OT_ERa_GFPERaERE_0480: Odyssey Thera (OT) 8-hour HeLa Transcription Induction Assay for Estrogen Receptor (AID 2283381)).
Procedure: OT_ERa_GFPERaERE_0480 is a cell-based, single-readout assay that uses HeLa, a human cervix cell line, with measurements taken at 8 hours after chemical dosing in a 384-well plate.OT_ERa_GFPERaERE_0480 is one of one assay component(s) measured or calculated from the OT_ERa_GFPERaERE_0480 assay. It is designed to make measurements of fluorescent protein induction, a form of inducible reporter, as detected with optical microscopy: fluorescence microscopy signals by Microscopy technology.Data from the assay component OT_ERa_GFPERaERE_0480 was analyzed into 1 assay endpoint. This assay endpoint, OT_ERa_EREGFP_0480, was analyzed in the positive analysis fitting direction relative to DMSO as the negative control and baseline of activity. Using a type of inducible reporter, measures of receptor for gain-of-signal activity can be used to understand the reporter gene at the pathway-level as they relate to the gene ESR1. Furthermore, this assay endpoint can be referred to as a primary readout, because the performed assay has only produced 1 assay endpoint. To generalize the intended target to other relatable targets, this assay endpoint is annotated to the nuclear receptor intended target family, where the subfamily is steroidal.
All assay endpoints are quantified using high content image analysis algorithms.

Chain of Estrogen receptor (Homo sapiens) (P03372 whole entry, looked up): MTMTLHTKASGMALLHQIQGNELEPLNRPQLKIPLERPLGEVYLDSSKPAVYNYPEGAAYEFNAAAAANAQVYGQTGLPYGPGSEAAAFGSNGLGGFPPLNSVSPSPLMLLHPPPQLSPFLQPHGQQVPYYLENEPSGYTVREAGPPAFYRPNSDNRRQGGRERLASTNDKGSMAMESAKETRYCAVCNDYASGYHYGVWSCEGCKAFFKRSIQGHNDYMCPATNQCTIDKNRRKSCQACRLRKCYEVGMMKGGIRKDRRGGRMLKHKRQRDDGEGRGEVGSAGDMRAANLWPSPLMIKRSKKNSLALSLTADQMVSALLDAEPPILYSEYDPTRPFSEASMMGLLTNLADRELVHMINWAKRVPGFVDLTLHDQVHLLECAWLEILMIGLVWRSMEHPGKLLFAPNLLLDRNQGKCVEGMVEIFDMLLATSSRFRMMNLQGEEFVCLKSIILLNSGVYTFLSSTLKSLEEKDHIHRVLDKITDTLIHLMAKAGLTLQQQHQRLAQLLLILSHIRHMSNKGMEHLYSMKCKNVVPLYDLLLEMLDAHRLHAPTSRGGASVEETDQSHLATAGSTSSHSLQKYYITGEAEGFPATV

SMILES	outcome	AC50
O=c1[nH]cc(F)c(=O)[nH]1	inactive	
CNC(=O)[C@H]1O[C@@H](n2cnc3c(NCc4cc(Cl)ccc4OCc4cc(C)no4)ncnc32)[C@H](O)[C@@H]1N	inactive	
CCCCc1ccc2c(n1)[C@@H](c1ccc(OC)cc1C[C@H](C)C(=O)O)[C@H](C(=O)O)[C@H]2c1ccc2c(c1)OCO2	inactive	
Cc1ccc(C(C)C)c(O)c1	inactive	
Cc1cccc(C)c1O	inactive	
CC(C)(C)c1cc(O)c(C(C)(C)C)cc1O	inactive	
COc1ccc(C)cc1N	inactive	
CCCCOC(=O)CCCCCCCCC(=O)OCCCC	inactive	
NCC1(Cc2noc(=O)[nH]2)CCCCC1	inactive	
Oc1ccc2c(c1)OC[C@@H](N1CCC(O)(c3ccc(F)cc3)CC1)[C@H]2O	inactive	
COc1cc(-c2nc(NC(=O)c3cc4cc(C)cc(C)c4n3CC(=O)O)sc2CCC2CCCCC2)c(OC)cc1Cl		66.2 µM (active)
COC(=O)c1ccc(O)cc1	inactive	
Cc1cc(NC(=O)C(=O)O)cc(C)c1Oc1ccc(O)c2c1CCC2	inactive	
CCOC(=O)C(C)(C)Oc1ccc(Cl)cc1	inactive	
CCCCCCCCCCCC(=O)OC	inactive	
Oc1ccc2ccccc2c1N=Nc1ccccc1	inactive	
Cc1oc(-c2ccccc2)nc1CCOc1cccc2c1ccn2CCC(=O)O	inactive	
O=c1c(O)c(-c2ccc(O)c(O)c2)oc2cc(O)cc(O)c12	inactive	
CCOC(=O)CCC(=O)OCC	inactive	
O=C(OCCCCCOC(=O)c1ccccc1)c1ccccc1	inactive	

SMILES	outcome	AC50
Cc1ccc(C)c(O)c1C	inactive	
O=C(N[C@@H](Cc1ccccc1)[C@@H](O)C(=O)N1C[C@@H](O)[C@@H](O)C1)c1cc2cc(Cl)ccc2[nH]1	inactive	
NC(=O)Cn1c(=O)cc(CCN2CCN(c3nccc4sccc34)CC2)c2ccc(F)cc21	inactive	
Cc1ccc2ncccc2c1	inactive	
CNCc1cc(F)ccc1Oc1ccc(Cl)c(Cl)c1		75.6 µM (active)
CCCCCCCC=O	inactive	
Nc1ccc2c(c1)C(=O)c1ccccc1C2=O	inactive	
COc1cc(C=O)ccc1O	inactive	
CC1=C(/C=C/C(C)=C/C=C/C(C)=C/CO)C(C)(C)CCC1	inactive	
CN[C@H]1CC[C@@H](c2ccc(Cl)c(Cl)c2)c2ccc(S(N)(=O)=O)cc21		12.3 µM (active)
Cc1cccc(Nc2cc(Cl)nc(SCC(=O)O)n2)c1C	inactive	
O=C(O)Cc1ccccc1Nc1c(Cl)cccc1Cl	inactive	
Nc1ccc(S(=O)(=O)c2ccc(N)cc2)cc1	inactive	
OC[C@@H](O)[C@@H](O)[C@H](O)[C@H](O)CO	inactive	
CC(=O)Oc1ccccc1C(=O)O	inactive	
FC(F)(F)C(F)(F)C(F)(F)C(F)(F)C(F)(F)C(F)(F)CCI	inactive	
Cc1cccc([N+](=O)[O-])c1C	inactive	
CCCCCCOCCO	inactive	
C[Si]1(C)O[Si](C)(C)O[Si](C)(C)O[Si](C)(C)O1	inactive	
Nc1ccccc1N	inactive	
